This is part of a sample that, as a whole, favours compounds with a hit. Of some 83,000 tested, about 20% had one in any assay.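 Cell lines were cultured in 96-well plates, exposed to a single compound concentration, and assessed for percent growth 48 hours later.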 Values without a mark were called inactive. The source made the active and inactive calls. The calls were made as follows: active = growth percent below 10; inactive = the rest.

Consider 15 molecules from PubChem BioAssay (NCI).

Some test systems named below: SR leukemia; OVCAR-8 ovarian; OVCAR-5 ovarian; OVCAR-4 ovarian; SK-OV-3 ovarian; IGROV1 ovarian; OVCAR-3 ovarian; HS 578T breast; NCI/ADR-RES ovarian; RPMI-8226 leukemia.
Common to all, as to assay: NCI-60 one-dose screen, 48 h (100 = growth as untreated, 0 = no growth, -100 = all killed)
What all share (conditions): 10 µM unless noted

Consider `O=S(=O)(NCCCNc1nccc(-n2ccc3cccnc32)n1)c1cccc(C(F)(F)F)c1`, for which the growth is 103% with SR leukemia; 105% with OVCAR-8 ovarian; 101% in the experiment on OVCAR-5 ovarian; 101% in the experiment with OVCAR-4 ovarian; 112% in the experiment with SK-OV-3 ovarian; 107% with IGROV1 ovarian. Besides, the growth with OVCAR-3 ovarian was 112%; with HS 578T breast it was 100%; in the experiment with NCI/ADR-RES ovarian it was 101%.
In the case of `CCOC(=O)c1ccc2c(c1)nc(-c1ccc(OCc3ccccc3)c(OC)c1)n2-c1cc(C(C)(C)C)[nH]n1`, the growth is 68.9% with SR leukemia; 68.8% in the experiment on RPMI-8226 leukemia; 88.9% in the experiment on OVCAR-5 ovarian; 76.4% with OVCAR-4 ovarian; 91.2% in the experiment on SK-OV-3 ovarian; 83% with IGROV1 ovarian. Also, the growth with OVCAR-3 ovarian is 81.8%; with HS 578T breast it was 82.2%; with NCI/ADR-RES ovarian it was 89.1%.
Regarding `Cc1ccc(S(=O)(=O)NCCCNc2cc(-c3cn(C(C)(C)C)nc3-c3cccc(O)c3)ccn2)cc1`, the growth was 40.6% in the experiment with SR leukemia; 71.9% with OVCAR-8 ovarian; 78.5% in the experiment with OVCAR-5 ovarian; 56% in the experiment on OVCAR-4 ovarian; 85.7% in the experiment on SK-OV-3 ovarian; 61.7% in the experiment on IGROV1 ovarian. Also, the growth in the experiment on OVCAR-3 ovarian is 74.6%; in the experiment with HS 578T breast it was 60%; in the experiment with NCI/ADR-RES ovarian, 72.4%.
For `COc1ccc(-c2nc(/C=N/Nc3cc(C)nc4ccc(Cl)cc34)c(C)o2)cc1`, the growth in the experiment on SR leukemia was -5.37% (active); with OVCAR-8 ovarian, -82% (active); in the experiment on OVCAR-5 ovarian, -93.3% (active); with OVCAR-4 ovarian it was -95.3% (active); with SK-OV-3 ovarian, 92.5%; in the experiment on IGROV1 ovarian, -78.8% (active). Also, the growth with OVCAR-3 ovarian was -96.9% (active); with HS 578T breast it was -29.3% (active); with NCI/ADR-RES ovarian it was -74.7% (active).
In the case of `Cn1cnc2c(N3CCN(C(=O)OCc4ccc5c(Cl)cc(Cl)c(O)c5n4)CC3)nc(Cl)nc21`, the growth in the experiment on SR leukemia is 74.1%; with OVCAR-8 ovarian, 51.3%; with OVCAR-5 ovarian it was 90.5%; with OVCAR-4 ovarian, 32.7%; in the experiment with SK-OV-3 ovarian, 97.6%; in the experiment on IGROV1 ovarian, 66%. Further, the growth in the experiment with OVCAR-3 ovarian was 66.8%; with HS 578T breast, 75.7%; in the experiment on NCI/ADR-RES ovarian, 35.3%.
Regarding `Cc1ccc(S(=O)(=O)NCCNc2nccc(-c3c(-c4cccc(N)c4)nc4sccn34)n2)cc1`, the growth was 95.9% with SR leukemia; 91.4% with OVCAR-8 ovarian; 123% with OVCAR-5 ovarian; 58.8% with OVCAR-4 ovarian; 103% in the experiment with SK-OV-3 ovarian; 86.6% in the experiment on IGROV1 ovarian. Besides, the growth in the experiment on OVCAR-3 ovarian was 87.4%; in the experiment on HS 578T breast, 99.5%; in the experiment with NCI/ADR-RES ovarian, 90.8%.
For the molecule `O=C1NN(C(=O)c2ccc(Cl)cc2)C(c2ccccc2)=N/C1=C\c1cn(-c2ccccc2)nc1-c1ccccc1`, the growth with SR leukemia is 90%; in the experiment with OVCAR-8 ovarian it was 94.1%; in the experiment on OVCAR-5 ovarian, 93.4%; with OVCAR-4 ovarian, 96.8%; in the experiment on SK-OV-3 ovarian, 102%; with IGROV1 ovarian, 95.1%. In addition, the values for the growth in the experiment with OVCAR-3 ovarian, with HS 578T breast and in the experiment with NCI/ADR-RES ovarian were 112%, 94.8% and 92.9%, respectively.
In the case of `COc1ccc(C(=O)N2NC(=O)/C(=C/c3ccc(Br)cc3)N=C2c2ccccc2)cc1`, the growth in the experiment on SR leukemia was 57.2%; in the experiment with OVCAR-8 ovarian it was 78.4%; in the experiment with OVCAR-5 ovarian, 91.4%; in the experiment on OVCAR-4 ovarian, 92.7%; in the experiment with SK-OV-3 ovarian, 85.3%; with IGROV1 ovarian, 92.5%. The growth in the experiment with OVCAR-3 ovarian is 119%; in the experiment with HS 578T breast it was 94.9%; with NCI/ADR-RES ovarian, 83.4%.
As to `C=C1CCC2C(C)(CO)C(O)CCC2(C)C1C/C=C1/C(=O)OCC1O/C=C/c1ccccc1` (stereo not drawn), the growth in the experiment with SR leukemia is 27.6%; with OVCAR-8 ovarian it was 55.3%; with OVCAR-5 ovarian, 93.5%; in the experiment with OVCAR-4 ovarian, 62.7%; in the experiment with SK-OV-3 ovarian it was 125%; in the experiment on IGROV1 ovarian, 84.1%. In addition, the growth was 75.7% with OVCAR-3 ovarian, 96.3% in the experiment on HS 578T breast and 73.9% in the experiment on NCI/ADR-RES ovarian.
For `COc1cc(Nc2ncccc2C(=O)NCc2cn(Cc3cccc(Oc4ccccc4)c3)nn2)cc(OC)c1`, the growth is 25.3% in the experiment with SR leukemia; 53.9% with OVCAR-8 ovarian; 83.2% with OVCAR-5 ovarian; 70.6% with OVCAR-4 ovarian; 41.9% in the experiment with SK-OV-3 ovarian; 58.5% in the experiment with IGROV1 ovarian. Moreover, the growth was -2.42% (active) with OVCAR-3 ovarian, 49.1% in the experiment on HS 578T breast and 9.54% (active) with NCI/ADR-RES ovarian.
For the molecule `COc1ccc(-n2c(-c3ccccc3)c(-c3ccccc3)c3c(SCC(=O)N/N=C/c4ccc(Cl)cc4)ncnc32)cc1`, the growth with SR leukemia was 105%; in the experiment on OVCAR-8 ovarian, 85.3%; in the experiment with OVCAR-5 ovarian it was 98.3%; in the experiment on OVCAR-4 ovarian, 92%; in the experiment on SK-OV-3 ovarian, 73%; in the experiment on IGROV1 ovarian, 87.9%. Also, the results for the growth with OVCAR-3 ovarian, with HS 578T breast and with NCI/ADR-RES ovarian were 85.9%, 93% and 87.1%, respectively.
On to `CC(C)(C)n1cc(-c2ccnc(NCCNS(=O)(=O)c3ccc(F)cc3)c2)c(-c2cccc(O)c2)n1`, for which the growth is 25.5% with SR leukemia; 62.4% in the experiment on OVCAR-8 ovarian; 68.6% with OVCAR-5 ovarian; 56.2% in the experiment on OVCAR-4 ovarian; 79.3% in the experiment on SK-OV-3 ovarian; 68.9% in the experiment on IGROV1 ovarian. The figures for the growth in the experiment with OVCAR-3 ovarian, with HS 578T breast and with NCI/ADR-RES ovarian were 70.5%, 60.3% and 61.7%, respectively.
On to `COc1ccc(-c2ccc(-c3ccc(-c4ccc(C(=N)N)cc4)s3)s2)cc1OC`, for which the growth with SR leukemia was 6.75% (active); in the experiment with OVCAR-8 ovarian it was 101%; in the experiment with OVCAR-5 ovarian it was -12.2% (active); with OVCAR-4 ovarian, -53.2% (active); in the experiment with IGROV1 ovarian, 15.7%; with OVCAR-3 ovarian, -64.9% (active). Besides, the growth in the experiment on HS 578T breast is 89.6%; in the experiment on NCI/ADR-RES ovarian it was 84%.
Take `COc1ccc(/C=C2/C(=O)NC(SCC(=O)N3CCN(c4cc5c(cc4F)c(=O)c(C(=O)O)cn5C4CC4)CC3)=NC2N)cc1OC` (stereo not drawn): the growth with SR leukemia is 108%; in the experiment on OVCAR-8 ovarian it was 106%; with OVCAR-5 ovarian, 104%; in the experiment on OVCAR-4 ovarian, 107%; with SK-OV-3 ovarian, 121%; in the experiment on IGROV1 ovarian, 107%. In addition, the growth with OVCAR-3 ovarian is 107%; in the experiment on HS 578T breast it was 105%; in the experiment with NCI/ADR-RES ovarian it was 104%.
`Cc1ccc(-c2cc3nc(-c4ccccc4)nc(C(Cl)Cl)n3n2)cc1`: the growth with SR leukemia was 71.2%; with OVCAR-8 ovarian, -25.5% (active); in the experiment on OVCAR-5 ovarian, -27.2% (active); in the experiment with OVCAR-4 ovarian, -46% (active); in the experiment on IGROV1 ovarian, 46%; in the experiment on OVCAR-3 ovarian it was -94.5% (active). Also, the growth with HS 578T breast is -42.1% (active); with NCI/ADR-RES ovarian, -30.7% (active).
